The text below walks through data of PubChem BioAssay (NCATS).

Assay [1] concerns the target Lysosomal acid glucosylceramidase (Homo sapiens) (UniProt P04062). Description: Glucocerebrosidase-p2 (AID 348; in the data active = potency below about 10 µM; also: potency is read from the fitted curve at half-maximal effect). Conditions: purified GBA, blue fluorogenic substrate, 40 min. An outline of the steps: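 Compounds titrated from 0.6 nM upwards against 0.2 nM enzyme in pH 5.9 citric acid/KH2PO4, taurocholate, tween-20; blue fluorogenic substrate 80 uM, 40 min room temperature, stopped and read Ex 365/Em 440 for AC50.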

Assay [2] can be described thus: AP1 Signaling Pathway (AID 357; active = well fitted curve in either direction with a large enough effect, not every such curve was filed as active;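 also: ME-180 reporter cells stimulated with EGF at its EC50 level; % is scaled to controls: 0 for no effect and ±100 for the full control effect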). To be noted: ME-180 AP-1-bla reporter, EGF-induced, beta-lactamase ratio, 5 h; at 7.69 µM (top of the series) unless noted. An outline of the steps: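 Modulation of EGF-driven AP-1 transcription was assessed with a beta-lactamase reporter in ME-180 cells. Compound and EC50 EGF were co-incubated 5 hours at 37 °C before 2.5-hour CCF4 loading at room temperature and dual-emission reading.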

In assay [3] the target is Cytochrome P450 1A2 (Homo sapiens) (UniProt P05177). Description: p450-cyp1a2 (AID 410; calls by dose curve; also: potency is read from the fitted curve at half-maximal effect;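 as to activity change, negative = inhibition: -100% = full effect of reference inhibitor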). To be noted: recombinant CYP1A2, luciferin-ME demethylation, luminescence; series mostly up to 57 µM. An outline of the steps: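 20nM CYP1A2 with 100uM Luciferin-ME (at Km) in 100mM KPO4; compound preincubated 10 min, NADPH regeneration added, 60 min at room temperature. Luciferin quantified by luminescence after detection reagent; normalized to 57 uM furafylline.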
Cytochrome P450 1A2 (Homo sapiens), sequence (P05177 whole entry, looked up): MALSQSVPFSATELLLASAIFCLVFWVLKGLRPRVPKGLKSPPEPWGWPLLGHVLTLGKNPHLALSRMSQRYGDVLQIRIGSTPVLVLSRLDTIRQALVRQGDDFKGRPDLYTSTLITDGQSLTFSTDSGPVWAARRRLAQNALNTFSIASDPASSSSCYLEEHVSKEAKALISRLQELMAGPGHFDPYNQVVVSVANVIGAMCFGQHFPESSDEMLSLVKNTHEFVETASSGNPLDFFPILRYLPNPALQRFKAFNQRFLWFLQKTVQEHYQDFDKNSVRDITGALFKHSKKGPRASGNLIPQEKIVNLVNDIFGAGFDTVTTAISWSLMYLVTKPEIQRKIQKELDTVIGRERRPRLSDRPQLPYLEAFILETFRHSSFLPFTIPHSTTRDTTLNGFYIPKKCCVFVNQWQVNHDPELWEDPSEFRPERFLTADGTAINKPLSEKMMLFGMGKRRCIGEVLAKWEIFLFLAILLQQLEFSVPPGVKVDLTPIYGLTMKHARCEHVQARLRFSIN

The nature of assay [4]: Stat Signaling Pathway (AID 446; active = well fitted curve in either direction with a large enough effect, not every such curve was filed as active;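 also: ME-180 cervical cancer cells given 40 pM IL-6 alongside compound; SIE-controlled beta-lactamase reporter measured as 460/530 nm FRET emission ratio; % is scaled to controls: 0 for no effect and ±100 for the full control effect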). Conditions: ME-180 (cervical carcinoma) SIE beta-lactamase reporter, IL-6 stimulated, 5 h; at 7.69 µM (top of the series) unless noted. An outline of the steps:
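IL-6/STAT signaling read in ME-180 cells via an SIE beta-lactamase reporter. Stimulus was 40 pM IL-6 (its AC50) for 5 hrs, so both activation and inhibition register.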

Assay [5] concerns the target Glucocorticoid receptor (Homo sapiens) (UniProt P04150). Put plainly: GR-EFC Redistribution (AID 451; calls by dose curve; also: potency is read from the fitted curve at half-maximal effect). Conditions: CHO-K1 GR-EFC translocation, beta-gal luminescence, 2 h. An outline of the steps:
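CHO-K1 cells expressing nuclear EA and GR-ED fragments of b-gal; compounds titrated up to 46 uM final, 2 h at 37 C. GR nuclear translocation read as complemented b-gal luminescence after 1 h RT detection.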

Assay [6] addresses Mitogen-activated protein kinase 10 (Mus musculus) (UniProt Q61831). Put plainly: JNK3 AlphaScreen Assay (AID 530; active = well fitted curve in either direction with a large enough effect, not every such curve was filed as active;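 also: kinase came from lysate of stimulated human HepG2 cells; signal reports phosphorylation of biotinylated GST-cJun 1-79 at Ser73 with 10 µM ATP; % is scaled to controls: 0 for no effect and ±100 for the full control effect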). Conditions: JNK3 lysate, c-Jun phosphorylation; series mostly up to 57.1 µM. Put shortly: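 Pre-activated (IL-1β/TNFα) JNK3 in HepG2 lysates phosphorylates biotin-GST-cJun(1-79), 10 uM ATP; anti-phospho-cJun(Ser73) AlphaScreen read at room temperature, pH 7.6 Tris buffer. Compounds pre-incubated 15 min as titrations.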
(Alpha assays give light when donor and acceptor beads are brought close together.)

For assay [7], the target named is 3',5'-cyclic-AMP phosphodiesterase 4B (Homo sapiens) (UniProt Q07343). Description: qHTS Assay for Inhibitors of PDE-IV (AID 607; active = well fitted activation curve with a large enough effect in the main read-out, with a control signal flat, not every such curve was filed as active; also: % of control where 0% means no effect). Conditions: HEK293 ACTOne CNG channel cells, membrane potential fluorescence; series mostly up to 22.9 µM. Put shortly:
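Live HEK293 cells with a modified cyclic nucleotide-gated (CNG) channel report intracellular cAMP via membrane-potential dye fluorescence (ex 535/em 590 nm). Endogenous PDE-IV was targeted. Compounds were tested at up to 22.9 uM final; RO 20-1724 100 uM served as control.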

Assay [8] concerns the target Cytochrome P450 3A4 (Homo sapiens) (UniProt P08684). Description: qHTS Assay for Inhibitors and Substrates of Cytochrome P450 3A4 (AID 884). Also: potency is read from the fitted curve at half-maximal effect; nearly all actives have a fitted effect of over 50% in size. Conditions: recombinant CYP3A4, Luciferin-PPXE luminescence; series mostly up to 57.1 µM. Put shortly:
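20 nM human CYP3A4 with 25 uM Luciferin-PPXE (at KM) in 200 mM KPO4, preincubated 10 min with compound; NADPH regeneration started a 60 min RT reaction. Luciferin detected by luminescence, normalized to 57 uM ketoconazole as full inhibition.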

For assay [9] the target is unchanged. Description: qHTS Assay for Activators of Cytochrome P450 3A4 (AID 885). Also: nearly all actives have a fitted effect of over 65% in size. To be noted: recombinant CYP3A4, Luciferin-PPXE luminescence, 60 min; series mostly up to 57.1 µM. Put shortly: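 Quantitative HTS format: compounds preincubated with 20nM human CYP3A4 and Luciferin-PPXE substrate at KM, reaction started by NADPH regeneration, stopped after 60 min, luciferase luminescence read 20 min later.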
(In general: qHTS replaces the single test concentration by a dilution series.)

Assay [10] addresses Cytochrome P450 2C19 (Homo sapiens) (UniProt P33261). Description: qHTS Assay for Inhibitors and Substrates of Cytochrome P450 2C19 (AID 899). Also: potency is read from the fitted curve at half-maximal effect; nearly all actives have a fitted effect of over 60% in size. Conditions: recombinant CYP2C19, luciferin-H EGE luminescence; series mostly up to 57.1 µM. An outline of the steps:
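5 nM human CYP2C19 with 10uM Luciferin-H EGE (at KM) in 50mM KPO4, compound preincubated 10 min at 37C, then NADPH regeneration for 60 min at 37C. Luciferin read by luminescence after detection reagent; normalized to 57uM ketoconazole as full inhibition.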

A short description of assay [11]: qHTS Assay for Lipid Storage Modulators (AID 1519; calls by dose curve). Conditions: Drosophila S3 cells, BODIPY lipid droplet/cell ratio, laser cytometry, cells loaded with oleic acid; for activity change, negative = inhibition: at 57.5 µM (top of the series). Put shortly: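 Cells seeded at 5,000 per well were treated with compounds over a concentration series and loaded with oleic acid (400 uM, as added). Lipid droplet fluorescence (488 nm excitation, 500-530 nm channel) was read by laser-scanning cytometry and normalized to 20 uM Triacsin C.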

The nature of assay [12]: NFAT Signaling Pathway (AID 444; active = well fitted curve in either direction with a large enough effect, not every such curve was filed as active;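 also: carbachol stimulus at about its EC50 of 1 µM final; % is scaled to controls: 0 for no effect and ±100 for the full control effect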). Conditions: Jurkat NFAT-bla M1, carbachol, beta-lactamase ratio, 5 h; at 7.69 µM (top of the series) unless noted. Put shortly: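 Jurkat cells with NFAT-driven β-lactamase reporter and co-expressed M1 receptor, stimulated with carbachol (final 1 uM, ~EC50), compound titration, 5 h at 37 °C. CCF4 loaded 1 h at RT; 460/530 nm ratio gave %activity and AC50.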

For assay [13], the target named is Glucocorticoid receptor (Homo sapiens) (UniProt P04150). Description: GR-GFP Redistribution (AID 450;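 active = compounds whose dose series gives a full or clear partial fitted curve of increased nuclear translocation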; also: potency is read from the fitted curve at half-maximal effect). Conditions: U2OS GR-GFP nuclear translocation, laser cytometry, 2 h.
Glucocorticoid receptor (Homo sapiens), sequence (P04150 whole entry, looked up, the tested form may be a part): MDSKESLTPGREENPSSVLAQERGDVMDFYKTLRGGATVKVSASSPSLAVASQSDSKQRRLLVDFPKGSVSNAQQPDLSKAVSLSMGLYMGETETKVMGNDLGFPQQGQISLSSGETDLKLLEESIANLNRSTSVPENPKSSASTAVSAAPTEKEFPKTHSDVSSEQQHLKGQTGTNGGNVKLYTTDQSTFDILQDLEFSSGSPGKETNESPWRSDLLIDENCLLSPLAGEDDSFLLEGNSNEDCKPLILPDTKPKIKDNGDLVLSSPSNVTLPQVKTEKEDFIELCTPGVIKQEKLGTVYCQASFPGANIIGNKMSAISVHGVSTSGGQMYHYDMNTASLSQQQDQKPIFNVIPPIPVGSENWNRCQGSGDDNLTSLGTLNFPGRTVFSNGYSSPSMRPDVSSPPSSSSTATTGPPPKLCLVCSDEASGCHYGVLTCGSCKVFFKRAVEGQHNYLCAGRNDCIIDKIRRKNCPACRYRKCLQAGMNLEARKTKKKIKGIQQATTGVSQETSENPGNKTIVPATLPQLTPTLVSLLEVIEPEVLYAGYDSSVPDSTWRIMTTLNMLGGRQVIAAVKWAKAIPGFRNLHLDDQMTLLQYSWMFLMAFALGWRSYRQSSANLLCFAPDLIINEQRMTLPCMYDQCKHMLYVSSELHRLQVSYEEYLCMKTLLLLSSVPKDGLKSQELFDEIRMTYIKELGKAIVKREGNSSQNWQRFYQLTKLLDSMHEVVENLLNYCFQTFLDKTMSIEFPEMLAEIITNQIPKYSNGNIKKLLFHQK
Assay [14] deals with Dual specificity protein kinase CLK4 (Homo sapiens) (UniProt Q9HAZ1). Put plainly: qHTS Assay for Inhibitors of CDC-like Kinase 4 (ADP-Glo Assay) (AID 1771). Also: nearly all actives have a fitted effect of over 70% in size. Also: potency is read from the fitted curve at half-maximal effect. Conditions: recombinant CLK4, ADP-Glo luminescence; series mostly up to 80 µM. Put shortly: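 25 nM Clk4 with 100 uM RS repeat peptide and 1 uM ATP (final) in buffer with 2 mM MgCl2, 0.5 mM EGTA, 2.5 mM DTT, 0.01% Triton X-100; 1 h at room temperature; ADP-Glo luminescence for ADP formed.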
Dual specificity protein kinase CLK4 (Homo sapiens), sequence (Q9HAZ1 whole entry, looked up): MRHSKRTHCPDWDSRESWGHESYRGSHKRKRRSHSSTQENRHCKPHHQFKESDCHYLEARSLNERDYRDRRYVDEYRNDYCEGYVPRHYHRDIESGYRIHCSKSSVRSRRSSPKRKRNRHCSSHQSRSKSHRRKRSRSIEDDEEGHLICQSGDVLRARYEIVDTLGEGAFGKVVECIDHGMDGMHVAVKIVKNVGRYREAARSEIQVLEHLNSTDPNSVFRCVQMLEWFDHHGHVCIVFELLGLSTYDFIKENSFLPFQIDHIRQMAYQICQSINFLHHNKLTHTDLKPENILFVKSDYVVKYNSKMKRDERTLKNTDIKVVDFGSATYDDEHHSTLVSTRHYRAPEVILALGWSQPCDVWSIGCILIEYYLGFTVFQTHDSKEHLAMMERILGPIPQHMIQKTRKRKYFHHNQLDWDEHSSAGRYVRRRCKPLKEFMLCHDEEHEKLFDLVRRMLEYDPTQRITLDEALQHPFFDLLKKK

For assay [15] the target is unchanged. Put plainly: qHTS Assay for Inhibitors of CDC-like Kinase 4 (ADP-FP Assay) (AID 1795). Also: % is scaled to controls: 0 for no effect and ±100 for the full control effect; nearly all actives have a fitted effect of over 60% in size. To be noted: Transcreener ADP fluorescence polarization; series mostly up to 50 µM. An outline of the steps: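 Recombinant human Clk4 (6.25 nM) phosphorylated RS repeat peptide (100 uM) with 1 uM ATP in Tris pH 7.5/MgCl2/EGTA/DTT/Triton buffer for one hour. ADP was quantified by Transcreener competitive fluorescence polarization against an ADP calibration curve.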

Assay [16] addresses Ubiquitin carboxyl-terminal hydrolase 1 (Homo sapiens) (UniProt O94782). Description: Inhibitors of USP1/UAF1: Pilot qHTS (AID 504865).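 Also: rhodamine fluorescence freed from ubiquitin-rhodamine substrate followed over time; top concentration of the series differs between compounds; % is scaled to controls: 0 for no effect and ±100 for the full control effect; nearly all actives have a fitted effect of over 35% in size.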 Conditions: purified USP1/UAF1, Ub-rhodamine cleavage fluorescence; series mostly up to 54.9 µM. Put shortly: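 USP1/UAF1 complex (1nM) preincubated with compound 15 min at room temperature, then Ub-Rho substrate (150nM final) added. Fluorescence read kinetically at 480/540 nm, 6 reads every 60 seconds. Buffer: 50mM HEPES pH 7.8, 0.5mM EDTA, 0.1 mg/ml BSA, 1mM TCEP, 0.01% Tween-20.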

Assay [17] in a line: Primary qHTS for inhibitors of nuclear receptor binding SET domain protein 2 (NSD2) in an isogenic RCH-ACV NSD2 p.E1099K mutant (9B) (AID 1645876). Also: nearly all actives have a fitted effect of over 70% in size. Conditions: RCH-ACV NSD2 E1099K (9B) viability, CellTiter-Glo, 72 h; series mostly up to 44.9 µM.
The nature of assay [18]: Primary qHTS for inhibitors of nuclear receptor binding SET domain protein 2 (NSD2) in an RCH-ACV wild type WT cells (2C) (AID 1645877). Also: % is scaled to controls: 0 for no effect and ±100 for the full control effect; nearly all actives have a fitted effect of over 70% in size. Conditions: RCH-ACV (leukaemia line) NSD2 WT (2C) viability, CellTiter-Glo, 72 h; series mostly up to 44.9 µM.
The target of assay [19] is Glutathione peroxidase 1 (Homo sapiens) (UniProt P07203). Put plainly: Primary qHTS Assay for Inhibitors of Recombinant Selenoprotein Glutathione Peroxidase 1 (GPX1) (AID 1845191). Also: % is scaled to controls: 0 for no effect and ±100 for the full control effect; nearly all actives have a fitted effect of over 65% in size. Conditions: recombinant GPX1, GR-coupled NADPH fluorescence, 15 min; series mostly up to 48.8 µM. An outline of the steps:
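GR-coupled assay: compounds preincubated 30 min at room temperature with GPX1, then reaction started with CHP; final 10 nM GPX1, 1 mM GSH, 0.5 mM CHP, 0.5 mM NADPH, 100 nM GR, 0.01% BSA, pH 7.5 Tris buffer. NADPH fluorescence (340/450 nm) read at 0 and 15 min.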

The target in assay [20] is Phospholipid hydroperoxide glutathione peroxidase GPX4 (Homo sapiens) (UniProt P36969). Put plainly: Primary qHTS Assay for Inhibitors of Recombinant Selenoprotein Glutathione Peroxidase 4 (GPX4) (AID 1845192). Also: % is scaled to controls: 0 for no effect and ±100 for the full control effect; nearly all actives have a fitted effect of over 65% in size. To be noted: recombinant GPX4, GR-coupled NADPH fluorescence, 15 min; series mostly up to 50 µM. Put shortly:
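GR-coupled assay: recombinant GPX4 preincubated 30 min with compound at room temperature; final 200 nM GPX4, 1 mM GSH, 0.5 mM cumene hydroperoxide, 0.5 mM NADPH, 100 nM GR, 0.01% BSA, pH 7.5 Tris. NADPH fluorescence (340/450 nm) read at 0 and 15 min.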

Assay [21] can be described thus: qHTS drug screen for cell cycle checkpoint inhibitors in PARPi-resistant BRCA-mutant ovarian cancer cell lines. (AID 1963452; calls by dose curve). Conditions: PEO1/OlaR viability, CellTiter-Glo luminescence, 96 h, stronger effect = lower value. An outline of the steps: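 PEO1, PEO4 and PEO1/OlaR ovarian cancer cells, 600 per well, exposed 96 h at 37C to a dilution series. Viability read by CellTiter-Glo luminescence, normalized to DMSO and empty wells; activity summarized as Z-AUC.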

[22] abbreviates: measured here: cell count channel max response.
Setting [23] is: measured here: lipid channel max response.

Records with an inconclusive call do not appear. Active and inactive are the calls of the source. Unless noted, calls follow the shape of the dose curve; as a rule, active = well fitted curve in the direction sought with a large enough effect; inconclusive = small, poorly fitted or top-dose-only effect, or another doubt; inactive = no such curve, though single readings can be large; an effect the other way counts as inactive or inconclusive.

Cytochrome P450 3A4 (Homo sapiens), sequence (P08684 whole entry, looked up): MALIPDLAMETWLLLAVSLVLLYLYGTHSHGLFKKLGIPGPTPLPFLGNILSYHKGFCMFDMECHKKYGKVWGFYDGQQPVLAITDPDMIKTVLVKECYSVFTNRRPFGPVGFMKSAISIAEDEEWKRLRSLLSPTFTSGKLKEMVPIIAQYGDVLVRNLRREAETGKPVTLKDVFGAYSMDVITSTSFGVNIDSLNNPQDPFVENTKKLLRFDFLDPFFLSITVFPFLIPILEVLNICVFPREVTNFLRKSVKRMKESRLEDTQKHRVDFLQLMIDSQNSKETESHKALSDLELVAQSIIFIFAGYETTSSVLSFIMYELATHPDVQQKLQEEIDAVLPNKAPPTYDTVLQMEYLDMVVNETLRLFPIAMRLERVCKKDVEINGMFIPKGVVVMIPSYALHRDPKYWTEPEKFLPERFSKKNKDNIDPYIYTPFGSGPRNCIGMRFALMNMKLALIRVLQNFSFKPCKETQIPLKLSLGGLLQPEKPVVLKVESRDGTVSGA
Ubiquitin carboxyl-terminal hydrolase 1 (Homo sapiens), sequence (O94782 whole entry, looked up): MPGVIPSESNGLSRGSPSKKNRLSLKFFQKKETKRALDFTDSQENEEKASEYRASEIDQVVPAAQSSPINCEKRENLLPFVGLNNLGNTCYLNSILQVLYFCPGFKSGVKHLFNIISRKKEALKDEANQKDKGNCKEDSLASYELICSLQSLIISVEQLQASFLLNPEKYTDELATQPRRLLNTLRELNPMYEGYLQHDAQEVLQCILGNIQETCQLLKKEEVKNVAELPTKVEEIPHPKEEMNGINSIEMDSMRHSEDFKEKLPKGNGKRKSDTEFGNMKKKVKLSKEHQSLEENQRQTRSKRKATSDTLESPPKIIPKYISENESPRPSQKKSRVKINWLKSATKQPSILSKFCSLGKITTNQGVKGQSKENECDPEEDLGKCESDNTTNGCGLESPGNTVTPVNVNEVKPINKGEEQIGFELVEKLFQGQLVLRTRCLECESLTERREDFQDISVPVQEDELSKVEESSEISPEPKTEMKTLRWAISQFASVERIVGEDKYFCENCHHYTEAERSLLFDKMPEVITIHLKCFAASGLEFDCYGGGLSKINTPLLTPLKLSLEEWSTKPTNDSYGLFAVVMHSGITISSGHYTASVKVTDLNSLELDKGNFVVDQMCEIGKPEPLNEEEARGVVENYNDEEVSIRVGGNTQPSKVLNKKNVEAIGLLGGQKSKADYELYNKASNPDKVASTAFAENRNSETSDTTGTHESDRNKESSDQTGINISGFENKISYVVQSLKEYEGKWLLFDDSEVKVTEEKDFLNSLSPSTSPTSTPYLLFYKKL
3',5'-cyclic-AMP phosphodiesterase 4B (Homo sapiens), sequence (Q07343 whole entry, looked up): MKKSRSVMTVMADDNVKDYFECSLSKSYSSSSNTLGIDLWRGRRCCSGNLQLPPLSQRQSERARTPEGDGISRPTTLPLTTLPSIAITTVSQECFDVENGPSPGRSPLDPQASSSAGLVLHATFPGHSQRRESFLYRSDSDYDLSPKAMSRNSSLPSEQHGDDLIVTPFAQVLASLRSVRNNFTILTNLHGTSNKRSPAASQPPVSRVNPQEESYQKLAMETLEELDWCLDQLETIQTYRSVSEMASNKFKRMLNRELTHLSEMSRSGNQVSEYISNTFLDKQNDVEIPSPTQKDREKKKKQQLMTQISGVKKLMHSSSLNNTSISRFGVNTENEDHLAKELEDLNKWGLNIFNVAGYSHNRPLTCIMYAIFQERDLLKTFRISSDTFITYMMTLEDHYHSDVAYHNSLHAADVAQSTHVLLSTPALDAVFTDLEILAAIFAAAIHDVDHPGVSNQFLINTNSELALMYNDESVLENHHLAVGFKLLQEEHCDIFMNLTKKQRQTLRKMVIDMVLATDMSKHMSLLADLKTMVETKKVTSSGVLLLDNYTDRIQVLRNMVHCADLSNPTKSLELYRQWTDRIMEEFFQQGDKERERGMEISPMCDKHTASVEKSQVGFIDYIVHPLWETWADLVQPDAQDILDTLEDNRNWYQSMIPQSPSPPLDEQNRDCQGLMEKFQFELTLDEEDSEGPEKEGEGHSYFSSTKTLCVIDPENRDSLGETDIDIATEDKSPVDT
Lysosomal acid glucosylceramidase (Homo sapiens), sequence (P04062 whole entry, looked up): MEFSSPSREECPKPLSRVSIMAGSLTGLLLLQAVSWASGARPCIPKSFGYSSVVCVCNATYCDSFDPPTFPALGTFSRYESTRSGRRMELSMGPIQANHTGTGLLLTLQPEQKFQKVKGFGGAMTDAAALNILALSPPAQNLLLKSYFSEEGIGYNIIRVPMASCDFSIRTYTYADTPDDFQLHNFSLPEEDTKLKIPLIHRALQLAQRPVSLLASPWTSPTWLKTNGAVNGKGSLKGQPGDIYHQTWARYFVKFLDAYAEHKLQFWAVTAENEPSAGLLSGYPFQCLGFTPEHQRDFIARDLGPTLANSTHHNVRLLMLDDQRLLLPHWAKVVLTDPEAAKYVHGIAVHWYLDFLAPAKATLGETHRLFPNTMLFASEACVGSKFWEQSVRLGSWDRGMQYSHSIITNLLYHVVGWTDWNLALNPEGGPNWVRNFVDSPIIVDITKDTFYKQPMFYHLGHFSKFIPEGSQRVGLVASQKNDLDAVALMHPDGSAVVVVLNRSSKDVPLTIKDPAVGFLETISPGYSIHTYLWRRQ
Cytochrome P450 2C19 (Homo sapiens), sequence (P33261 whole entry, looked up): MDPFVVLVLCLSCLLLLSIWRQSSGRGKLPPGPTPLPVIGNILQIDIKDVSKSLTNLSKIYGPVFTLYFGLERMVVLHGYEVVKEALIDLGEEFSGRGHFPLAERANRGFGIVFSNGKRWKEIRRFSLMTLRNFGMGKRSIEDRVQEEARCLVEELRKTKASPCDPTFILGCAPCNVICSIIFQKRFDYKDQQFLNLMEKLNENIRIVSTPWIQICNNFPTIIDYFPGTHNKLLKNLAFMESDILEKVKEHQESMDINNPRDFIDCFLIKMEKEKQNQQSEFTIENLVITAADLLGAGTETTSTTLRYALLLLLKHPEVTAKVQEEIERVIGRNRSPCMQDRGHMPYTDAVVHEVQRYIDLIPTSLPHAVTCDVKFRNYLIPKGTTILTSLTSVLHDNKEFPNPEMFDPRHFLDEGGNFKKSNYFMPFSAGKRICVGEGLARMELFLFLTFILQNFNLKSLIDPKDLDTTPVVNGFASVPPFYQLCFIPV
Phospholipid hydroperoxide glutathione peroxidase GPX4 (Homo sapiens), sequence (P36969 whole entry, looked up): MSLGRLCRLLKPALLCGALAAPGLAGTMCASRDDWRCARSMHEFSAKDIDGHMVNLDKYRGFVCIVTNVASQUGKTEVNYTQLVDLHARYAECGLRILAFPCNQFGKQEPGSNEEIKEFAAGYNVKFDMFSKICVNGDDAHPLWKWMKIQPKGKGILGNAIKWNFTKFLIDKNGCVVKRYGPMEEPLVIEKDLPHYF

On to `O=S(=O)(c1ccccc1)N1CCC[C@@]2(CCN(c3ccncc3)C2)C1`, for which the Potency in assay [1] is > 11.4 µM (inactive); in assay [5], > 46 µM (inactive); in [8], 3.98 µM (active); in assay [10] it was 0.398 µM (active). For the same compound, the activity change, negative = inhibition was -6.47% (inactive) in assay [2] and 0.287% (inactive) in assay [11]. Moreover, the Potency result in assay [3], in assay [7] and in assay [9] was “inactive” in each case. Also, the activity, negative = inhibition in assay [4] was 0.894% (inactive). The compound was classed as inactive in assay [6]. For the same compound, the results for the max response in [11] (setting [22]) and in assay [11] (setting [23]) were 4.65% and 6.49%, respectively.

Turning to `Cc1nc2cnc(OCc3ccccc3)nc2n(C)c1=O`, the activity change, negative = inhibition in [2] was -10% (inactive); in [12], -3.24% (inactive); in [11], 7.08% (inactive). In addition, in assay [4], the activity, negative = inhibition was -5.11% (inactive). Also, the Potency was > 9.22 µM (inactive) in assay [13] and > 46 µM (inactive) in assay [5]. Further, the compound was called inactive in assay [6]. For the same compound, the Potency entry in [7], in assay [14], in [15] and in assay [16] was “inactive” each time. The max response in assay [11] (setting [22]) amounted to 13.5%; in assay [11] (setting [23]), 17.9%.

As to `CCO[C@@H]1OC(=O)C[C@@H]1NC(=O)[C@@H]1CCCN2C(=O)CC[C@H](NC(=O)c3nccc4ccccc34)C(=O)N12`, the Potency entry in assay [17], in [18], in [19] and in assay [20] was “inactive” throughout. Also, the Z-AUC is -0.883 (inactive) in [21], -0.455 in assay [21] (measured here: PEO1 parental Z-AUC) and -1.09 in assay [21] (measured here: PEO4 Z-AUC).

In the case of `COc1cccc(Nc2ncc3nc(C)c(=O)n(CCc4ccccc4)c3n2)c1`, the Potency in [1] is > 11.4 µM (inactive); in assay [3], 5.01 µM (active); in [13] it was > 9.22 µM (inactive); in assay [5] it was > 46 µM (inactive); in assay [8] it was 7.94 µM (active); in assay [14], 7.08 µM (active). For the same compound, the activity change, negative = inhibition in assay [2] is -17.7% (inactive); in assay [12], 3.56% (inactive); in assay [11], -2.06% (inactive). For the same compound, the activity, negative = inhibition in assay [4] is -6.89% (inactive). Moreover, the call in assay [6] was inactive. In addition, the Potency entry in [9] and in [16] was “inactive” in each case. In addition, the max response in [11] (setting [22]) is -10.5%; in [11] (setting [23]), -13.8%.
